Test results: PubChem BioAssay (NCI)
About 83,000 compounds went through this panel and 20% of them were active in at least one assay; those are over-represented in the sample as a whole.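 Negative percent growth values reflect cell death: -40 means 40% of the cells present at the start died, and -100 means all died.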 Active and inactive are the calls of the source. Rule for the calls: active = growth percent below 10; inactive = the rest.

How the values were obtained:
Assay in all cases: NCI-60 one-dose screen, 48 h (100 = growth as untreated, 0 = no growth, -100 = all killed)
Settings in all cases: 10 µM unless noted
SK-MEL-2 melanoma = system: SK-MEL-2 melanoma
EKVX NSCLC = system: EKVX NSCLC
SN12C renal = system: SN12C renal
UO-31 renal = system: UO-31 renal
TK-10 renal = system: TK-10 renal
ACHN renal = system: ACHN renal
CAKI-1 renal = system: CAKI-1 renal
A498 renal = system: A498 renal
CCRF-CEM leukemia = system: CCRF-CEM leukemia
MOLT-4 leukemia = system: MOLT-4 leukemia

SMILES: COc1ccc2[nH]cc(-c3nc(-c4cn(C)c5c(Cl)nccc45)cs3)c2c1
- growth (SK-MEL-2 melanoma): 50.9% (inactive)
- growth (EKVX NSCLC): 73.7% (inactive)
- growth (SN12C renal): 62.5% (inactive)
- growth (UO-31 renal): 36.6% (inactive)
- growth (TK-10 renal): 71.1% (inactive)
- growth (ACHN renal): 22.6% (inactive)
- growth (CAKI-1 renal): 60.2% (inactive)
- growth (A498 renal): 16% (inactive)
- growth (CCRF-CEM leukemia): 22.1% (inactive)
- growth (MOLT-4 leukemia): 36.2% (inactive)

SMILES: O=S(=O)(Nc1ccc(Cl)cc1)c1ccc(-c2cnc(C3CC3)o2)cc1
- growth (SK-MEL-2 melanoma): 39.8% (inactive)
- growth (EKVX NSCLC): 47.9% (inactive)
- growth (SN12C renal): 36.4% (inactive)
- growth (UO-31 renal): 41.5% (inactive)
- growth (TK-10 renal): 54.2% (inactive)
- growth (ACHN renal): 35.4% (inactive)
- growth (CAKI-1 renal): 31.6% (inactive)
- growth (A498 renal): 0.162% (active)
- growth (CCRF-CEM leukemia): 11.4% (inactive)
- growth (MOLT-4 leukemia): 14.2% (inactive)

SMILES: Clc1ccc(Sc2cnc(-c3ccccc3)o2)cc1
- growth (SK-MEL-2 melanoma): 100% (inactive)
- growth (EKVX NSCLC): 98.5% (inactive)
- growth (SN12C renal): 101% (inactive)
- growth (UO-31 renal): 78.4% (inactive)
- growth (TK-10 renal): 85.1% (inactive)
- growth (ACHN renal): 99.7% (inactive)
- growth (CAKI-1 renal): 90.2% (inactive)
- growth (A498 renal): 63.5% (inactive)
- growth (CCRF-CEM leukemia): 99.2% (inactive)
- growth (MOLT-4 leukemia): 100% (inactive)

SMILES: CC/C(=C(/c1ccc(Cl)cc1)c1ccc(OCCN2CCCC2)cc1)c1ccc(OC)cc1
- growth (SK-MEL-2 melanoma): 105% (inactive)
- growth (EKVX NSCLC): 65.1% (inactive)
- growth (SN12C renal): 79.5% (inactive)
- growth (UO-31 renal): 59.5% (inactive)
- growth (TK-10 renal): 76.9% (inactive)
- growth (ACHN renal): 78.6% (inactive)
- growth (CAKI-1 renal): 82% (inactive)
- growth (A498 renal): 108% (inactive)
- growth (CCRF-CEM leukemia): 40.6% (inactive)
- growth (MOLT-4 leukemia): 32% (inactive)

SMILES: CC(=O)N1N=C(c2ccc(Nc3nc(Nc4ccc(Cl)cc4)nc(Nc4ccc(Cl)cc4)n3)cc2)CC1c1ccco1 (stereo not given)
- growth (SK-MEL-2 melanoma): 77.7% (inactive)
- growth (EKVX NSCLC): 97% (inactive)
- growth (SN12C renal): 90.3% (inactive)
- growth (UO-31 renal): 85.6% (inactive)
- growth (TK-10 renal): 110% (inactive)
- growth (ACHN renal): 98.8% (inactive)
- growth (CAKI-1 renal): 86.8% (inactive)
- growth (A498 renal): 107% (inactive)
- growth (CCRF-CEM leukemia): 92.4% (inactive)
- growth (MOLT-4 leukemia): 66% (inactive)

SMILES: CCOP(=O)(OCC)c1nc(-c2ccccc2)oc1NCc1cccnc1
- growth (SK-MEL-2 melanoma): 111% (inactive)
- growth (EKVX NSCLC): 104% (inactive)
- growth (SN12C renal): 103% (inactive)
- growth (UO-31 renal): 89.7% (inactive)
- growth (TK-10 renal): 101% (inactive)
- growth (ACHN renal): 103% (inactive)
- growth (CAKI-1 renal): 97.3% (inactive)
- growth (A498 renal): 102% (inactive)
- growth (CCRF-CEM leukemia): 108% (inactive)
- growth (MOLT-4 leukemia): 101% (inactive)

SMILES: CCOC(=O)c1cc2c(=O)oc3ccccc3c2oc1=O
- growth (SK-MEL-2 melanoma): 78.1% (inactive)
- growth (EKVX NSCLC): 111% (inactive)
- growth (SN12C renal): 98.3% (inactive)
- growth (UO-31 renal): 82.7% (inactive)
- growth (TK-10 renal): 98.6% (inactive)
- growth (ACHN renal): 89.8% (inactive)
- growth (CAKI-1 renal): 111% (inactive)
- growth (A498 renal): 106% (inactive)
- growth (CCRF-CEM leukemia): 88.5% (inactive)
- growth (MOLT-4 leukemia): 87.1% (inactive)

SMILES: Cc1cc2c([nH]1)CSc1cc(S(=O)(=O)c3ccccc3)c(=O)[nH]c1-2
- growth (SK-MEL-2 melanoma): 30.5% [100 µM] (inactive)
- growth (EKVX NSCLC): 21.1% [100 µM] (inactive)
- growth (SN12C renal): 23.8% [100 µM] (inactive)
- growth (UO-31 renal): 35.4% [100 µM] (inactive)
- growth (TK-10 renal): 26.5% [100 µM] (inactive)
- growth (ACHN renal): 23.5% [100 µM] (inactive)
- growth (CAKI-1 renal): 6.96% [100 µM] (active)
- growth (A498 renal): 51.7% [100 µM] (inactive)
- growth (CCRF-CEM leukemia): 19.3% [100 µM] (inactive)
- growth (MOLT-4 leukemia): 32.7% [100 µM] (inactive)

SMILES: CCN(CC)CCSc1nc(-c2ccccc2)c(C#N)c(=O)[nH]1
- growth (SK-MEL-2 melanoma): 97% (inactive)
- growth (EKVX NSCLC): 91.8% (inactive)
- growth (SN12C renal): 116% (inactive)
- growth (UO-31 renal): 110% (inactive)
- growth (TK-10 renal): 128% (inactive)
- growth (ACHN renal): 112% (inactive)
- growth (CAKI-1 renal): 99.8% (inactive)
- growth (A498 renal): 208% (inactive)
- growth (CCRF-CEM leukemia): 150% (inactive)
- growth (MOLT-4 leukemia): 105% (inactive)

SMILES: COc1ccc2[nH]cc(-c3nc(-c4c[nH]c5ccncc45)cs3)c2c1
- growth (SK-MEL-2 melanoma): 84.7% (inactive)
- growth (EKVX NSCLC): 10.8% (inactive)
- growth (SN12C renal): 71.9% (inactive)
- growth (UO-31 renal): 49% (inactive)
- growth (TK-10 renal): 71.1% (inactive)
- growth (ACHN renal): 4.58% (active)
- growth (CAKI-1 renal): 9.06% (active)
- growth (A498 renal): 81.5% (inactive)
- growth (CCRF-CEM leukemia): -7.05% (active)
- growth (MOLT-4 leukemia): -8.02% (active)

SMILES: CS(=O)(=O)C1=CN(CCO)C(=O)N2CCCN=C12
- growth (SK-MEL-2 melanoma): 111% (inactive)
- growth (EKVX NSCLC): 100% (inactive)
- growth (SN12C renal): 99.7% (inactive)
- growth (UO-31 renal): 78% (inactive)
- growth (TK-10 renal): 109% (inactive)
- growth (ACHN renal): 103% (inactive)
- growth (CAKI-1 renal): 98% (inactive)
- growth (A498 renal): 88% (inactive)
- growth (CCRF-CEM leukemia): 114% (inactive)
- growth (MOLT-4 leukemia): 106% (inactive)

SMILES: O=C(Nc1cccc([N+](=O)[O-])c1)c1cc2ccccc2cc1O
- growth (SK-MEL-2 melanoma): 1.68% (active)
- growth (EKVX NSCLC): 3.68% (active)
- growth (SN12C renal): 0.988% (active)
- growth (UO-31 renal): 4.6% (active)
- growth (TK-10 renal): 17.4% (inactive)
- growth (ACHN renal): 0.0296% (active)
- growth (CAKI-1 renal): -22.9% (active)
- growth (A498 renal): 1.58% (active)
- growth (CCRF-CEM leukemia): -12.7% (active)
- growth (MOLT-4 leukemia): -44.6% (active)

SMILES: COc1cccc(NC(=O)Cn2cc(CN3CCN(c4ccnc5cc(Cl)ccc45)CC3)nn2)c1
- growth (SK-MEL-2 melanoma): 106% (inactive)
- growth (EKVX NSCLC): 76.7% (inactive)
- growth (SN12C renal): 92.1% (inactive)
- growth (UO-31 renal): 62% (inactive)
- growth (TK-10 renal): 104% (inactive)
- growth (ACHN renal): 85% (inactive)
- growth (CAKI-1 renal): 78% (inactive)
- growth (A498 renal): 104% (inactive)
- growth (CCRF-CEM leukemia): -45.1% (active)
- growth (MOLT-4 leukemia): 50% (inactive)
